# Measured values as given in the supplement of paper PMC6555819.
# Columns and labels:
# Experiment in all cases: PBM binding z-score (relative to random genomic background probes); higher = stronger binding; sequences stand for … in GC…GCGATTGACAGCGTAGAATGAAGG
# [1] = test system: FXR:RXRa (NR concentration 270 nM, RXRa partner concentration 90 nM)
# In short: (§1)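 Each nuclear receptor dimer, without ligand, was incubated for 1 h on custom Agilent 4×180K protein-binding microarrays. Binding was detected with antibodies against each partner (one per run), and scanned fluorescence was regression-normalized. The binding z-scores are referenced to random human genomic background probes.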
# [2] = test system: LXRa:RXRa (NR concentration 270 nM, RXRa partner concentration 90 nM)
# In short: as §1
# [3] = test system: LXRa homodimer (NR concentration 270 nM)
# In short: as §1
# [4] = test system: LXRb:RXRa (NR concentration 270 nM, RXRa partner concentration 90 nM)
# In short: as §1
# [5] = test system: LXRb homodimer (NR concentration 270 nM)
# In short: as §1
# [6] = test system: PPARa:RXRa (NR concentration 270 nM, RXRa partner concentration 90 nM)
# In short: as §1
# [7] = test system: PPARg:RXRa (NR concentration 180 nM, RXRa partner concentration 90 nM)
# In short: as §1
# [8] = test system: PPARg:RXRa 270nM:90nM, anti-RXR (NR concentration 270 nM, RXRa partner concentration 90 nM)
# In short: as §1
# [9] = test system: PPARg:RXRa 30nM:10nM, anti-RXR (NR concentration 30 nM, RXRa partner concentration 10 nM)
# In short: as §1
# [10] = test system: PPARg:RXRa 90nM:30nM, anti-RXR (NR concentration 90 nM, RXRa partner concentration 30 nM)
# In short: as §1
Sequence,PBM binding z-score [1],PBM binding z-score [2],PBM binding z-score [3],PBM binding z-score [4],PBM binding z-score [5],PBM binding z-score [6],PBM binding z-score [7],PBM binding z-score [8],PBM binding z-score [9],PBM binding z-score [10]
TCATATAGGTAATCCAGGTGAAAGTCGGCATCTA,1.03,1.21,0.37,0.829,0.397,2.4,1.87,2.9,4.14,3.53
CTTAGCAGGCCAATCTGGGTCACTCAAGGCTTGA,0.29,1.18,-0.362,0.386,-0.93,3.08,2.4,2.51,-0.0201,1.43
AGTATGAGGTTAAGATCAGGGAAACAGAATACAT,1.71,2.36,0.00803,1.84,0.314,3.08,1.76,1.45,0.773,1.12
GCGACTGGGGCAAAGCAGGTTACCATGAGGTTGG,0.529,0.0146,-0.506,0.0618,-0.859,1.1,1.18,1.05,-0.313,0.335
GCGACTGGGGCATCAGCGGGTTACCATAACTTAA,-0.361,-0.573,-0.505,0.433,-0.992,1.11,0.815,0.669,-0.383,0.237
TCTTGTAGATCAAAGTTTAAGAAAGCCGAAGCCT,0.983,1.1,0.0318,0.659,0.169,2.46,4.04,5.01,5.17,5.73
AGATGTAGGTTAAGGGTCATTCAGGTTGGTTCGC,5,5.02,2.97,4.61,1.63,6.45,11,9.78,9.52,10.7
CCTGCTGGGTCAATGGTCAGCTAAAGCAGCTCGC,2.08,1.41,-0.526,1.11,-0.873,2.95,3.53,4.63,1.83,3.72
TCATATAGGTAAGCAGGTGAAAGTCCGTAAGTTA,0.125,0.178,-0.0439,0.39,-0.523,1.74,2.16,3.14,3.46,3.36
TCAGACAGGTGAAGGTAACACAGGTACGCAGTCG,1.04,1.17,0.113,1.01,0.0867,1.53,1.29,2.67,3.9,3.28
CGTCCAAGGTCAGAGAGCTCAGTGAATGCCGAGT,4.73,2.83,-0.139,1.84,-0.554,3.92,1.95,2.52,0.0748,1.43
TCTGGTTGGTCAAAGGTCACACACTCGAAATGCG,6.33,5.91,4.59,5.75,2.86,6.43,10.3,9.3,8.98,10.5
CGAACTAGGTCATCGACAGGACAGTGAATAGTAA,3.83,2.6,0.8,2.02,-0.0443,4.87,8.03,6.6,3.86,5.7
CCTCGGGGGACAACAGGAGGTCAGAGCTGCCAGA,2.56,3.46,1.7,3.52,4.28,3.13,1.01,1.67,0.217,1.17
CGAACTAGGCCAGAACAGGACAGTGAAGGATGAT,-0.345,-0.433,-0.144,-0.816,-0.951,0.499,1.22,0.225,0.233,0.37
CAAACTAGGGCACAGAGGTCAAAGTCCGTGCGTA,5.59,5.41,5.74,4.88,1.2,5.71,7.92,6.9,4.71,6.59
TCGAGTAGGTTACGGGCATTCAGAATGGCGTCGA,0.0323,0.894,-0.574,-0.0129,-1.41,1.33,1.14,1.54,0.893,1.06
CCTTACGGGTCACTCCAGGTTATCGCATCGGAGT,4.86,7.44,2.05,5.17,0.292,4.26,3.02,3.76,0.874,2.38
AGAATGAGGTTTTTAAGATCAGGGAATTGCGGTC,-0.295,-0.436,-0.308,-0.234,-0.216,0.0197,0.144,0.00452,0.119,-0.139
CTACCAAGGTGAACAAGGCCGTTGATTACTATTC,0.303,0.209,-0.224,0.646,-0.622,1.25,0.647,0.527,-0.248,0.152
ATCTATAGGTAAAGTTCAGTGAAAGATCGATAGA,1.21,1.7,1.38,1.19,0.71,2.2,3.67,4.69,2.81,4.71
CGAACTAGGTCAAGGACAGTCAATCTCCGCACGC,3.39,2.64,0.323,1.57,-0.248,4.76,7.58,6.42,3.9,5.59
ATACCAAGGTGATCGTGACGTCGTTGATACTAAC,0.364,0.342,0.147,0.547,-0.176,0.36,0.582,0.302,-0.0759,0.172
